# Experimental data published in the supplement of paper PMC10600219.
# Structures can show the parent of a compound that is named as a salt. In all, about 2,800 compounds were measured (“cell viability relative to vehicle”: median about 0.98, lowest 2% from about 0.45 on). This is one part of a sample in which the lowest values are shown more often than they occur.
# Tested on: NCI-H2228 alectinib-DTP
# Test: cell viability relative to vehicle (fraction of vehicle); NCI-H2228 is an ALK-positive lung cancer line and DTP means drug-tolerant persister; higher = less growth inhibition
# Details: 100 nM; treatment time 6 days
# Method in brief: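 Drug-tolerant persister NCI-H2228 cells, produced by 13 days in 1000 nM of a targeted drug, and their parental counterparts were seeded into 384-well plates and, the following day, given the 3114-agent TargetMol anti-cancer compound library at 100 nM or DMSO vehicle. After 6 days, the CellTiter-Glo 3D Cell Viability Assay was used to read ATP. Each entry reports viability compared with vehicle-treated cells.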
row,SMILES,cell viability
1,CC(C)C[C@H](NC(=O)[C@@H](O)[C@H](N)Cc1ccccc1)C(=O)O [Ubenimex],1.05
2,CNC(=O)[C@H](Cc1ccccc1)NC(=O)[C@H](CC(C)C)[C@H](CSc1cccs1)C(=O)NO [Batimastat],1.15
3,CC(C)C[C@H](NC(=O)[C@@H](NC(=O)c1cccc(-c2ccccc2)n1)[C@@H](C)O)B(O)O [Delanzomib],0.301
4,CC(C)C[C@H](NC(=O)[C@H](Cc1ccccc1)NC(=O)c1cnccn1)B(O)O [Bortezomib],0.145
5,CC(C)C[C@H](NC(=O)[C@@H](O)[C@H](N)Cc1ccccc1)C(=O)O [Bestatin hydrochloride],1.12
6,CC(C(=O)Nc1cccc(/N=C/c2c(O)ccc3ccccc23)c1)c1ccccc1 (configuration not stated) [Salermide],0.89
7,O=C(Nc1ccc(C(O)(C(F)(F)F)C(F)(F)F)cc1)c1ccccc1Cl,0.929
8,Cn1cc(-c2cnn3c(N)c(Br)c([C@H]4CCCNC4)nc23)cn1,0.907
9,C/C(=C1/C(=O)Nc2ccc(NC(N)=O)cc21)c1ccc[nH]1,1.02
10,CCN(CC)CCOc1ccc(Nc2ncc3cc(-c4c(Cl)cccc4Cl)c(=O)n(C)c3n2)cc1,0.445
11,CSc1cccc(Nc2ncc3cc(-c4c(Cl)cccc4Cl)c(=O)n(C)c3n2)c1,0.665
12,CCN(CC)CCOc1ccc(Nc2nc(-c3ccccc3NC(=O)CCN3CCN(C)CC3)nc3ccccc23)cc1,1.16
13,N#Cc1cc2cc(CN3CCC(Nc4ncnc5sc(CC(F)(F)F)cc45)CC3)ccc2[nH]1,1.04
14,COc1ccc(-c2nc(-c3cc(C(F)(F)F)cc(C(F)(F)F)c3)n(Cc3ccc(C(N)=O)cc3)c2-c2ccc(OC)cc2)cc1 [Apoptozole],0.817
15,COc1c(OCCCN2CCOCC2)ccc2c1N=C(NC(=O)c1cnc(N)nc1)N1CCN=C21 [Copanlisib],0.38
16,COc1cc2ncnc(Nc3ccc(F)c(Cl)c3)c2cc1OCCCN1CCOCC1 [Gefitinib],0.881
17,COc1cc2c(Oc3ccc(NC(=O)C4(C(=O)Nc5ccc(F)cc5)CC4)cc3F)ccnc2cc1OCCCN1CCOCC1 [Foretinib],0.882
18,Cc1cc(C)c(S(=O)(=O)N(CCc2cccc(Br)c2)Cc2ccc(-c3cccc(S(C)(=O)=O)c3)cc2)c(C)c1,1.12
19,N#C/C(=C/c1ccc(O)c(O)c1)C(=O)N1CCc2ccccc21 [Tyrphostin AG 528],1.03
20,COc1ccc(C=C(C#N)c2cccnc2)cc1OC,0.956
21,COc1ccc2c3n(c(=NC(=O)c4cccnc4)nc2c1OC)CCN3,0.447
22,CCc1nc2c(C)cc(N3CCN(CC(=O)N4CC(O)C4)CC3)cn2c1N(C)c1nc(-c2ccc(F)cc2)c(C#N)s1,1.02
